Inconclusive results are not listed. The source made the active and inactive calls. Unless noted, the call rests on the fitted dose curve; in most records, active means well fitted curve in the direction sought with a large enough effect; inconclusive means small, poorly fitted or top-dose-only effect, or another doubt; inactive means no such curve, though single readings can be large; an effect the other way counts as inactive or inconclusive.
How the values were obtained:
[1] = qHTS to identify inhibitors of the type 1 interferon - major histocompatibility complex class I in skeletal muscle: primary screen against the NCATS Mechanism Interrogation Plate v5.0 (MIPE) Libary (AID 1347411);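 further: plate controls were vehicle for no effect and reference inhibitor for full effect; nearly all actives have a fitted effect of over 65% in size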
In short: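 Luminescence from HiBiT-tagged endogenous HLA-B*08:01 served as the MHC class I read-out. CRISPR-engineered C25cl48 human myoblasts received 4.0 ng/ml IFN-beta plus compound for 24 hrs, with an 11-point, 1:3 series topping at 46 uM final.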

[2] = Primary qHTS for inhibitors of nuclear receptor binding SET domain protein 2 (NSD2) in an isogenic RCH-ACV NSD2 p.E1099K mutant (9B) (AID 1645876); further: nearly all actives have a fitted effect of over 70% in size; further: potency means the concentration at half of the fitted maximal effect; on activity change, negative = viability loss: on the % scale 0 is the no-effect control and ±100 the full control effect
[3] = Primary qHTS for inhibitors of nuclear receptor binding SET domain protein 2 (NSD2) in an RCH-ACV wild type WT cells (2C) (AID 1645877); further: nearly all actives have a fitted effect of over 70% in size; further: potency means the concentration at half of the fitted maximal effect; on activity change, negative = cell killing: on the % scale 0 is the no-effect control and ±100 the full control effect
[4] = target: Glutathione peroxidase 1 (Homo sapiens) (UniProt P07203); experiment: Primary qHTS Assay for Inhibitors of Recombinant Selenoprotein Glutathione Peroxidase 1 (GPX1) (AID 1845191); further: nearly all actives have a fitted effect of over 65% in size
In short: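 GR-coupled assay: compounds preincubated 30 min at room temperature with GPX1, then reaction started with CHP; final 10 nM GPX1, 1 mM GSH, 0.5 mM CHP, 0.5 mM NADPH, 100 nM GR, 0.01% BSA, pH 7.5 Tris buffer. NADPH fluorescence (340/450 nm) read at 0 and 15 min.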

[5] = target: Phospholipid hydroperoxide glutathione peroxidase GPX4 (Homo sapiens) (UniProt P36969); experiment: Primary qHTS Assay for Inhibitors of Recombinant Selenoprotein Glutathione Peroxidase 4 (GPX4) (AID 1845192); conditions: outcome: dose series up to 50 µM unless noted; further: nearly all actives have a fitted effect of over 65% in size
In short: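 GR-coupled assay: recombinant GPX4 preincubated 30 min with compound at room temperature; final 200 nM GPX4, 1 mM GSH, 0.5 mM cumene hydroperoxide, 0.5 mM NADPH, 100 nM GR, 0.01% BSA, pH 7.5 Tris. NADPH fluorescence (340/450 nm) read at 0 and 15 min.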

[6] = qHTS drug screen for cell cycle checkpoint inhibitors in PARPi-resistant BRCA-mutant ovarian cancer cell lines. (AID 1963452; calls by dose curve); conditions: PEO1/OlaR viability, CellTiter-Glo luminescence, 96 h, stronger effect = lower value
In short: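 PEO1, PEO4 and PEO1/OlaR ovarian cancer cells, 600 per well, exposed 96 h at 37C to a dilution series. Viability read by CellTiter-Glo luminescence, normalized to DMSO and empty wells; activity summarized as Z-AUC.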

[7] = Viability counterscreen for antagonist of constitutive androstane receptor (CAR) against the NCATS DSHEA and TCM libraries (AID 1794837);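 further: compound exposure lasted 24 h before viability reading; 0% is about no effect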
In short: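 Counterscreen performed in a 1536-well qHTS format using HepG2-CYP2B6-hCAR cells; samples titrated in the presence of 48 uM CITCO, with viability measured fluorometrically (405/540 nm) after 24 h.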

[8] = target: Nuclear receptor subfamily 1 group I member 3 (Homo sapiens) (UniProt Q14994); experiment: Primary qHTS for agonist of constitutive androstane receptor (CAR) against the NCATS DSHEA and TCM libraries (AID 1794839);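 further: HepG2 cells expressing human CAR with a CYP2B6 reporter plus PK11195 antagonist; 0% is about no effect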
In short: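 Concentration–response screen in HepG2-CYP2B6-hCAR cells under 0.75 µM PK11195; 24 h exposure; luminescent reporter signal with multiplexed fluorescent viability.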

[9] = HepG2 viability counterscreen (readout 2: ATP content) against the NCATS DSHEA and TCM libraries (AID 1794840);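 further: HepG2 cells exposed to substances for about 24 h; 0% is about no effect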
In short: (§1)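 After HepG2 cells attach for ~4 h, substances are added and incubated ~24 h at 37C, 5% CO2. GF-AFC fluorescence then CellTiter-Glo luminescence give protease and ATP readouts.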

[10] = HepG2 viability counterscreen (readout 1: protease activity) against the NCATS DSHEA and TCM libraries (AID 1794841);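 further: cells exposed to compounds for about 24 h before the protease read; 0% is about no effect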
In short: as §1

[11] = target: Cytochrome P450 2D6 (Homo sapiens) (UniProt P10635); experiment: qHTS for inhibitors of CYP2D6 against the NCATS DSHEA and TCM libraries (AID 1919972); further: on the % scale 0 is the no-effect control and ±100 the full control effect
In short: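 Luminescent P450-Glo read-out of CYP2D6 turnover of a luciferin substrate after NADPH-driven reaction of 30-45 min at room temperature. Compounds were first preincubated 15 min with enzyme at titrated concentrations; quinidine was the intraplate control.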

[12] = target: Cytochrome P450 2C9 (Homo sapiens) (UniProt P11712); experiment: qHTS for inhibitors of CYP2C9 against the NCATS DSHEA and TCM libraries (AID 1919973);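 further: luminogenic pro-luciferin CYP2C9 substrate turned into luciferin with NADPH regeneration; series mostly up to about 34 µM; on the % scale 0 is the no-effect control and ±100 the full control effect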
In short: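 Read-out is luminescence after P450-Glo detection (30 min, RT). Before that: 15 min compound–enzyme preincubation, then 30-45 min reaction with 1x NADPH regeneration solution, substrate concentration isoform-specific.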

[13] = target: Cytochrome P450 1A2 (Homo sapiens) (UniProt P05177); experiment: qHTS for inhibitors of CYPIA2 against the NCATS DSHEA and TCM libraries (AID 1919976); conditions: recombinant CYP1A2 enzyme activity, luminescence; further: potency means the concentration at half of the fitted maximal effect
In short: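 CYP1A2 + luciferin substrate, 100 mM KPO4-type buffer; cmpd 15 min RT; 1x NADPH regen, 30-45 min RT dark; detection reagent 30 min RT; luminescence. Minus-enzyme wells as background; furafylline intraplate control.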

[14] = Dual reporter qHTS for agonist of Pregnane X Receptor (hPXR) against the NCATS DSHEA and TCM libraries: Fluorescence readout (AID 1920058); further: 0% is about no effect
In short: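 HepG2 hPXR-Luc, 2000 cells/well, 5 h attach; cpds ~24 h, 37 °C/5% CO2; CellTiter-Fluor 1 h; fluor. Ex/Em 405/540 nm = viability.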

[15] = target: Nuclear receptor subfamily 1 group I member 2 (Homo sapiens) (UniProt O75469); experiment: Dual reporter qHTS for antagonist of Pregnane X Receptor (hPXR) against the NCATS DSHEA and TCM libraries: Luminescence Readout (AID 1920060);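 further: HepG2 cells carrying hPXR luciferase reporter stimulated with rifampicin at 2 µM; 0% is about no effect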
In short: (§2)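 hPXR-Luc HepG2 cells exposed 24 h at 37 C to compounds with 2 uM rifampicin in antagonist mode; luciferase luminescence measured by ONE-Glo, with CellTiter-Fluor viability read beforehand.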

[16] = Dual reporter qHTS for antagonist of Pregnane X Receptor (hPXR) against the NCATS DSHEA and TCM libraries: Fluorescence Readout (AID 1920061); further: 0% is about no effect
In short: as §2

[17] = measured here: PEO1 parental Z-AUC

Sequence of Glutathione peroxidase 1 (Homo sapiens) (P07203 whole entry, looked up): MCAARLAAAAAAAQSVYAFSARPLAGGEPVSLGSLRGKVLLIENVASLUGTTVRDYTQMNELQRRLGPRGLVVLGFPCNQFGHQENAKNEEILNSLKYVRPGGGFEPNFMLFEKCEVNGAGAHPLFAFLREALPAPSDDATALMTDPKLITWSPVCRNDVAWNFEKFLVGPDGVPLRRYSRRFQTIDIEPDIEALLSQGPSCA
Sequence of Phospholipid hydroperoxide glutathione peroxidase GPX4 (Homo sapiens) (P36969 whole entry, looked up): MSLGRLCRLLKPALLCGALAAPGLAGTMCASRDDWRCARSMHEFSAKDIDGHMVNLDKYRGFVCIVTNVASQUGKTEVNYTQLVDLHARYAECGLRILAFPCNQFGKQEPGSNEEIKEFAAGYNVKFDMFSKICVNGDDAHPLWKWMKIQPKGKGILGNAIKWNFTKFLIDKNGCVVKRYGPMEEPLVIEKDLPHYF
Sequence of Cytochrome P450 2C9 (Homo sapiens) (P11712 whole entry, looked up, canonical isoform): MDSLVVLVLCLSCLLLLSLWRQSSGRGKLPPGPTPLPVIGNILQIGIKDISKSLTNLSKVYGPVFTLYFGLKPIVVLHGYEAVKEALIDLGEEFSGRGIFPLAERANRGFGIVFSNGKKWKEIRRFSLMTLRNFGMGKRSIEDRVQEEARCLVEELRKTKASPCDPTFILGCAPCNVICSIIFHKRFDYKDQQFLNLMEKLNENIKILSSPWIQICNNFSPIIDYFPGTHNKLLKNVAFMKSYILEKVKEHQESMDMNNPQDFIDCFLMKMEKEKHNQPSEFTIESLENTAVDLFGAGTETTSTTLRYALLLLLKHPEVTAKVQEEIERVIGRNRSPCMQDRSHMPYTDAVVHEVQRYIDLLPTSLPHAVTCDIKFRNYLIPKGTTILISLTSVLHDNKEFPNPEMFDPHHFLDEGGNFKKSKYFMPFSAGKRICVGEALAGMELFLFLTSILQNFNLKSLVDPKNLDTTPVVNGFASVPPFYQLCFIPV
Sequence of Cytochrome P450 2D6 (Homo sapiens) (P10635 whole entry, looked up): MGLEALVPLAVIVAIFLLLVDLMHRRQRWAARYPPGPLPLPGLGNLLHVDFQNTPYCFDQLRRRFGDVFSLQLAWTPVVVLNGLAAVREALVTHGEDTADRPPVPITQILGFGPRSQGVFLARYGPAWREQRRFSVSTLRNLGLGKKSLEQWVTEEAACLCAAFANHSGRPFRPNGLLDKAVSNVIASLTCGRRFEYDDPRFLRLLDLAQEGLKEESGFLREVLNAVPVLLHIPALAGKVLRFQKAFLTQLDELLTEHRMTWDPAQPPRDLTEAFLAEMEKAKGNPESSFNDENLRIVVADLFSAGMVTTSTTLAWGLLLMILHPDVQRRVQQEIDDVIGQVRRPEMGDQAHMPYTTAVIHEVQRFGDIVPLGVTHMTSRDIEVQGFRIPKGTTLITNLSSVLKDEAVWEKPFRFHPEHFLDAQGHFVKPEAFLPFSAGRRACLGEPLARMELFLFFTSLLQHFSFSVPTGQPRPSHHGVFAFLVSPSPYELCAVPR
Sequence of Nuclear receptor subfamily 1 group I member 3 (Homo sapiens) (Q14994 whole entry, looked up): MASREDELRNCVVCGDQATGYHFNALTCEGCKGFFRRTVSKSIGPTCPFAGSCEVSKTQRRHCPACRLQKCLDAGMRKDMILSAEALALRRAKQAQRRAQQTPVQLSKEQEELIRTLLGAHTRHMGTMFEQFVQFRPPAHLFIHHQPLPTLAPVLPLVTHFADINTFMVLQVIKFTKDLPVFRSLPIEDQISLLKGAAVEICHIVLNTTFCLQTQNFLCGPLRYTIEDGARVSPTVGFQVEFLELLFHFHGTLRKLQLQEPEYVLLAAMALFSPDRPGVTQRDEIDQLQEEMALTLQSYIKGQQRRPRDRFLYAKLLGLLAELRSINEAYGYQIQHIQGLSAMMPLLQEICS
Sequence of Cytochrome P450 1A2 (Homo sapiens) (P05177 whole entry, looked up): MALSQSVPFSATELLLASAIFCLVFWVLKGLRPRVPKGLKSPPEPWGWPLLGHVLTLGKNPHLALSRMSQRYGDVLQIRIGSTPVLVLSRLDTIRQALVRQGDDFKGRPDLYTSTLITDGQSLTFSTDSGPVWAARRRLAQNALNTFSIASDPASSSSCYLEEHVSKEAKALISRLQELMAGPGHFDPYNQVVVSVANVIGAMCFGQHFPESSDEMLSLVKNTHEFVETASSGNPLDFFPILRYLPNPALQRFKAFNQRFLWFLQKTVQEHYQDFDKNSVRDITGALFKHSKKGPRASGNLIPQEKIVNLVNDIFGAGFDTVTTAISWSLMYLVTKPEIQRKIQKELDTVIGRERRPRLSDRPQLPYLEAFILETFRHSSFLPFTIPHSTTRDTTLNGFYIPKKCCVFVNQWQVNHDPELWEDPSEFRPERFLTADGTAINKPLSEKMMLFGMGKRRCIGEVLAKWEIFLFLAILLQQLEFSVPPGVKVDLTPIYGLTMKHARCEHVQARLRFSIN
Sequence of Nuclear receptor subfamily 1 group I member 2 (Homo sapiens) (O75469 whole entry, looked up): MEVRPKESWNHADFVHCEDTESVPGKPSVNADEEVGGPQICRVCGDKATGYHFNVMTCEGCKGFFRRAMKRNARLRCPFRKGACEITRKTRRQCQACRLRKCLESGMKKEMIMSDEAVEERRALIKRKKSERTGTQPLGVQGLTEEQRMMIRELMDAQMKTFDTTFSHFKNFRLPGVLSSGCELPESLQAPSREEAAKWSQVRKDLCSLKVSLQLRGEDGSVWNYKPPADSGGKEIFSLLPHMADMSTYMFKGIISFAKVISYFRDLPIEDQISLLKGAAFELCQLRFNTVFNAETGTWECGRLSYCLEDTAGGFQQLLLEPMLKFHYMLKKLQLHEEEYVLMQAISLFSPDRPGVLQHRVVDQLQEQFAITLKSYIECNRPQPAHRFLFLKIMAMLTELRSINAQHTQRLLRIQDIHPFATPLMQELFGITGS

## C[C@H]1CNCCCN1S(=O)(=O)c1cccc2cncc(F)c12
[1]
  Potency: inactive
[2]
  Potency: inactive
[3]
  Potency: inactive
[4]
  Potency: inactive
[5]
  Potency: inactive
[6]
  Z-AUC: -0.978 (inactive)
[6]; [17]
  Z-AUC: -0.15
[6]; measured here: PEO4 Z-AUC
  Z-AUC: 0.771

## COc1cc2c(cc1OC)CN(CCc1ccc(-n3nnc(-c4cc(OC)c(OC)cc4NC(=O)c4cc(=O)c5ccccc5o4)n3)cc1)CC2
[1]
  activity change, negative = inhibition: -5.16% [at 0.314 µM] (inactive)
[2]
  outcome: inactive [at 0.588 µM]
[3]
  outcome: inactive [at 0.588 µM]
[4]
  outcome: inactive [at 0.4 µM]
[5]
  outcome: inactive [at 0.409 µM]
[6]
  Z-AUC: 2.8 (inactive)
[6]; [17]
  Z-AUC: 2.17
[6]; measured here: PEO4 Z-AUC
  Z-AUC: 2.67

## O=C1CC[C@H](N2Cc3c(OCc4ccc(CN5CCOCC5)cc4)cccc3C2=O)C(=O)N1
[1]
  Potency: inactive
[2]
  Potency: 16.6 nM (active)
[3]
  Potency: 33.2 nM (active)
[4]
  Potency: inactive
[5]
  Potency: inactive
[6]
  Z-AUC: 1.34 (inactive)
[6]; [17]
  Z-AUC: 1.06
[6]; measured here: PEO4 Z-AUC
  Z-AUC: 1.23

## Cc1ccc(S(=O)(=O)Nc2cc(-c3ccc(C#N)s3)ccc2C)cc1
[1]
  Potency: inactive
[2]
  Potency: 46.8 nM (active)
[3]
  Potency: 41.7 nM (active)
[4]
  Potency: inactive
[5]
  Potency: inactive
[6]
  Z-AUC: -2.2 (inactive)
[6]; [17]
  Z-AUC: -2.3
[6]; measured here: PEO4 Z-AUC
  Z-AUC: -2.13

## CN(C)CCNC(=O)COc1c2cccc1Cc1cccc(c1OCC(=O)NCCN(C)C)Cc1cccc(c1OCC(=O)NCCN(C)C)Cc1cccc(c1OCC(=O)NCCN(C)C)C2
[1]
  activity change, negative = inhibition: -36% [at 8.44 µM] (inactive)
[2]
  activity change, negative = viability loss: 4.69% [at 9.23 µM] (inactive)
[3]
  activity change, negative = cell killing: 5.34% [at 9.23 µM] (inactive)
[4]
  outcome: inactive [at 9.52 µM]
[5]
  outcome: inactive [at 9.73 µM]
[6]
  Z-AUC: -0.309 (inactive)
[6]; [17]
  Z-AUC: -0.716
[6]; measured here: PEO4 Z-AUC
  Z-AUC: -0.127

## CC[C@H]1OC(=O)[C@H](C)C(=O)[C@H](C)[C@@H](O[C@H]2O[C@H](C)C[C@H](N(C)C)[C@H]2O)[C@](C)(OC)C[C@@H](C)C(=O)[C@H](C)[C@H]2N(CCCCn3cnc(-c4cccnc4)c3)C(=O)O[C@]12C
[1]
  Potency: inactive
[2]
  Potency: inactive
[3]
  Potency: inactive
[4]
  Potency: inactive
[5]
  Potency: inactive
[6]
  Z-AUC: 0.729 (inactive)
[6]; [17]
  Z-AUC: 0.267
[6]; measured here: PEO4 Z-AUC
  Z-AUC: -0.0116

## CC(C)NCCCn1c(Sc2cc(Cl)cc(Cl)c2)nc2c(N)ncnc21
[1]
  Potency: inactive
[2]
  Potency: 20900 nM (active)
[3]
  Potency: 18600 nM (active)
[4]
  Potency: inactive
[5]
  Potency: inactive
[6]
  Z-AUC: -1.23 (inactive)
[6]; [17]
  Z-AUC: -0.363
[6]; measured here: PEO4 Z-AUC
  Z-AUC: 0.533

## C[C@H]1[C@H](C)CC[C@]2(C(=O)O)CC[C@]3(C)C(=CC[C@@H]4[C@@]5(C)CC[C@H](O)C(C)(C)[C@@H]5CC[C@]43C)[C@H]12
[1]
  Potency: inactive
[2]
  Potency: inactive
[3]
  Potency: inactive
[7]
  outcome: inactive
[8]
  outcome: inactive
[9]
  outcome: inactive
[10]
  outcome: inactive
[4]
  Potency: inactive
[5]
  Potency: inactive
[11]
  Potency: inactive
[12]
  Potency: inactive
[13]
  Potency: 3550 nM (active)
[14]
  outcome: inactive
[15]
  outcome: inactive
[16]
  outcome: inactive
[6]
  Z-AUC: 0.556 (inactive)
[6]; [17]
  Z-AUC: 0.879
[6]; measured here: PEO4 Z-AUC
  Z-AUC: 0.501

Source: PubChem BioAssay (NCATS)
